This note sets out measurements from the supplement of paper PMC13380429.

The assay relates to Vero E6 infected with SARS-CoV-2. Description: morphology score (similarity to uninfected cells); higher = more like uninfected cells. To be noted: 24 h.
Compound `Cc1c(-c2cnccn2)ssc1=S` [oltipraz] (10 µM) came in with a morphology score of -0.0383.
Then `COc1ccc(CC2NCCc3c2[nH]c2ccc(C)cc32)c(Cl)c1OC` (stereo not drawn) (0.833333 µM), with -0.0343; and `OC[C@H]1O[C@@H](n2cnc3c(N[C@H]4CCC[C@@H]4O)ncnc32)[C@H](O)[C@@H]1O` (10 µM), with 0.227.
On to `C[C@H](c1ccc2ccc(OC3CCC(C(F)(F)F)CC3)c(C(F)(F)F)c2c1)N1C2CCC1CC(C(=O)O)C2` (stereo partly drawn) [autotaxin-modulator-1] (10 µM), for which the morphology score amounted to 0.317.
As to `N#Cc1ccc(N2N=C3c4ccc(C(=O)O)cc4CC[C@@H]3[C@@H]2C2CCCC2)cc1Cl` (10 µM), the morphology score was -0.174.
`C=C[C@H]1CN2CC[C@H]1CC2C(OC(=O)OCC)c1ccnc2ccc(OC)cc12` (stereo in doubt) [quinine-ethyl-carbonate] (10 µM) returned a morphology score of 0.215.
`O=S(=O)(c1cccc2c(O)nccc12)N1CCCNCC1` [hydroxyfasudil] (10 µM) came in with a morphology score of 0.355.
Take `COC(=O)[C@@H](N)CCCNC(=N)N[N+](=O)[O-]` (10 µM): the morphology score was determined as 0.125.
In turn, `c1ccc(Oc2cccnc2)cc1` (10 µM) showed a morphology score of 0.0741.
In turn, `CCCCCCCCCCCCCC(=O)OC(C)C` [isopropyl-myristate] (10 µM) came in with a morphology score of 0.235.
Then `C[C@]12CCC(=O)C[C@@H]1CC[C@@H]1[C@@H]2CC[C@]2(C)C=CC[C@@H]12` [androstenone] (10 µM), with -0.064.
Compound `COc1ccc(NS(=O)(=O)c2ccc(N)cc2)nn1` [sulfamethoxypyridazine] (10 µM) displayed a morphology score of 0.0793.
The compound `Cc1nc(Nc2ncc(C(=O)Nc3c(C)cccc3Cl)s2)cc(N2CCN(CCO)CC2)n1` [dasatinib] (0.833333 µM) registered a morphology score of -0.0371.
